GLP1R cytotox = cytotoxic in the GLP-1 receptor inverse agonist counter-screen; HEK293 cAMP-luciferase reporter cells, luminescence, 24 h; Potency, µM (series often up to 38.3 µM), for the others: at the highest dose activity change, negative = inhibition, most hits filed as inhibitors; hit rate 0.13% among 410,000; AID 624418;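 also: loss of luciferase light is scored as toxicity; potency is read from the fitted curve at half-maximal effect; % is scaled to controls: 0 for no effect and ±100 for the full control effect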
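Cells in DMEM/10% Nu serum/1% pen-strep, 1536-well format. Pre-incubated 12 h, dosed with 23 nL compound, incubated a further 24 h. Luciferase detection, 12 min at room temp, luminescence.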
GLP1R ag = agonists of human GLP-1 receptor | P43220 | HEK293 GLP-1R CRE-luciferase, luminescence, 4-6 h; cells express a hypersensitive GLP-1R form | Potency, µM (highest dose often 45.6 µM), inactives show at the highest dose activation, most hits filed as activators | hit rate 0.007% among 380,000 | AID 624172; also: potency is read from the fitted curve at half-maximal effect; % of control where 0% means no effect
TRHR ag = activates the human TRH receptor; AID 493084; hit rate 0.18% among 360,000; TRHR cells, calcium flux fluo-8, FDSS agonist mode; P34981; activation, % at 2 µM; in the data active = activation above about 30%; also: 0% is about no effect
Target sequence (P34981 whole entry, looked up): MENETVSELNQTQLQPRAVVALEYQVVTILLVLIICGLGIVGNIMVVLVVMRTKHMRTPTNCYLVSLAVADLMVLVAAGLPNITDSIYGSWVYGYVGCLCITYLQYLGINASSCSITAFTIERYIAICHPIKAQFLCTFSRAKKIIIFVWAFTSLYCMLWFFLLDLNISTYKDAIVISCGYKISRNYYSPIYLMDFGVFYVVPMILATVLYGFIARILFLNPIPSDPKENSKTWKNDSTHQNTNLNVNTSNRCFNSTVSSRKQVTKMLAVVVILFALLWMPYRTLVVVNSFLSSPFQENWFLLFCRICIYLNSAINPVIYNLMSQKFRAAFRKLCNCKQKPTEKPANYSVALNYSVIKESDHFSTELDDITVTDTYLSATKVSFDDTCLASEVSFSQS
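In this calcium-flux screen, cells bearing human TRHR are dye-loaded with fluo-8, baselined for 10 cycles, then exposed to library compounds; positive kinetic calcium responses during the agonist phase mark hits, with TRH as control.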
GLP-1R inv ag = acts as inverse agonist at human GLP-1 receptor; P43220; AID 624417; Potency, µM (series often up to 38.3 µM), for the others: at the top dose activity change, negative = inhibition, actives largely listed as inhibitors; hit rate 1.6% among 410,000; HEK293 GLP-1R CRE-luciferase, luminescence, 24 h; GLP-1R form is constitutively active; also: potency is read from the fitted curve at half-maximal effect; % is scaled to controls: 0 for no effect and ±100 for the full control effect; nearly all actives have a fitted effect of over 55% in size
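HEK293 cells stably co-expressing constitutively active GLP-1R and a cAMP-responsive luciferase reporter were seeded in DMEM with 10% Nu serum, given compounds after 12 h, and incubated 24 h at 37 deg C. Luminescence was then read.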
PTHR1 ag = PTHR1 (human) receptor agonism; Q03431; HEK293 GP2 PTHR1 cells, GloSensor cAMP luminescence, 1 h; Potency, µM (series often up to 115 µM), for inactives: at the top dose activation, usual class: activators; hit rate 0.075% among 410,000; AID 743266; also: potency is read from the fitted curve at half-maximal effect; nearly all actives have a fitted effect of over 55% in size
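HEK-293-derived GP2 cells expressing PTHR1 and a GloSensor cAMP reporter, 3,000/well, plated overnight, given luciferin plus IBMX (each 0.5 mM as added) for 1 h at 37 °C, then compound for 1 h at 37 °C. Luminescence was read after 15 min at room temperature.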
TRHR PAM = allosterically enhances the human TRH receptor. enhancement, % at 2 µM. hit rate 0.66% among 360,000. AID 493056. TRHR cells, fluo-8 calcium fluorescence, EC20 TRH enhancement; in the data active = enhancement above about 30%; also: 0% is about no effect
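Enhancer read-out: after compound pinning and an initial kinetic agonist-mode read, an EC20 of TRH (10 nM final) was injected and fluo-8 calcium signal (Ex 480/Em 530) followed at 1 s/cycle for 100 cycles in TRHR-expressing cells.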
An asterisk follows results filed as active; i = inactive; ? = inconclusive; . = not tested or not shown; [ ] = another dose, or the depositor's remark. The list is not random: actives were taken first. Their share in the collection is about 2.4%. Unless noted, calls follow the shape of the dose curve; as a rule, active = well fitted curve in the direction sought with a large enough effect; inconclusive = small, poorly fitted or top-dose-only effect, or another doubt; inactive = no such curve, though single readings can be large; an effect the other way counts as inactive or inconclusive.

SMILES	GLP1R cytotox	GLP1R ag	TRHR ag	GLP-1R inv ag	PTHR1 ag	TRHR PAM
Cc1nc(NC(C)c2ccccc2)sc1C(=O)Nc1ccccc1 (stereo not given)	-12.9%	0.0%	-0.7	?	i	13.9
CCN1/C(=C/C(C)=O)Sc2ccc(OC)cc21	-6.8%	-11.6%	-0.7	0.3%	i	0.6
O=[N+]([O-])c1ccc(S(=O)(=O)N2CCN(C3CCN(Cc4ccccc4)CC3)CC2)cc1	0.7%	0.2%	0.2	?	i	-8.1
O=C1c2ccccc2-c2onc3c(N4CCN(CCO)CC4)cc(N4CCN(C(=O)c5ccco5)CC4)c1c23	?	6.5%	0.5	11.2µM*	-24.6%	0.5
Cc1ccc(C(=O)CC(=O)c2ccc(C)cc2O)cc1	65.1%	8.5%	-0.3	12.3%	-19.1%	1.6
O=C(Cc1ccc(Cl)cc1)Nc1ccc(-c2nnc(-c3ccco3)o2)cc1	?	-11.2%	-0.3	10µM*	i	-1.3
CC(C)Cc1ccc(C(C)C(=O)Nc2cccnc2)cc1 (stereo not given)	-17.5%	-6.5%	10.4	7.94µM*	-33.0%	-6.8
O=C(c1ccc(Cl)c(Cl)c1)N1CCC(=O)N(C(COCc2cccc(Cl)c2)Cc2ccccc2)CC1 (stereo not given)	-17.4%	-5.0%	0.5	3.98µM*	-12.0%	-5.6
Clc1cccc(-c2nc(NCCN3CCOCC3)c3ccccc3n2)c1	-19.0%	16.5%	0.9	7.08µM*	-6.9%	-6.2
O=C1c2ccccc2NC(c2ccc(-c3ccccc3F)o2)N1O (stereo not given)	.	-1.2%	-0.7	.	-10.2%	36.1*
Cc1nn(-c2ccc(F)cc2)c(C)c1CN1CCN(CCc2ccccc2)C(CCO)C1 (stereo not given)	1.7%	-2.5%	-0.2	?	-4.3%	4.1
CCC1(NC(C)=O)CC2CC1CC2NC(C)=O (stereo not given)	7.2%	-5.8%	0.9	0.0%	i	2.9
CCOc1ccc(NC(=O)NC2CCCCCCC2)cc1	-20.2%	8.4%	0.3	?	-6.8%	-2.7
Cc1cc(-c2nnc(SCC(=O)Nc3ccccc3C(F)(F)F)o2)c(C)n1-c1ccccc1	-5.2%	-21.7%	7.9	0.891µM*	-4.1%	6.3
Cc1cccc(NNC(=O)C(=O)NNc2cccc(C)c2)c1	-15.8%	-4.3%	-1.2	?	i	-4.2
COc1ccc(Cl)cc1NC(=O)CN(c1cccc(C)c1C)S(=O)(=O)c1ccccc1	6.2%	-1.9%	1.4	?	-19.1%	-3.6
CCN1CCN(CC(=O)Nc2ccc(S(=O)(=O)N3C(C)CCCC3C)cc2)CC1 (stereo not given)	4.2%	12.1%	-0.2	11.2µM*	i	4.0
Oc1[nH]c2ccccc2c1N=Nc1nc(Nc2ccccc2)nc(N2CCOCC2)n1	1.0%	-1.1%	1.1	-1.7%	i	-14.3
CC[n+]1c(/C=C/N(C)c2ccccc2)oc2ccc(Cl)cc21	-4.2%	1.7%	-0.5	-7.4%	.	-7.1
O=C1CN(CC(=O)Nc2cccc(Cl)c2Cl)c2ccccc2N1	0.8%	9.2%	0.5	10µM*	i	2.2
O=C(NCc1ccccc1)c1ccc2c(c1)N(Cc1ccc(F)cc1)CCS2	-1.5%	.	1.0	5.62µM*	-9.0%	1.7
CC(=O)NN1C(=O)c2ccccc2NC1c1ccccc1O (stereo not given)	-29.0%	2.9%	0.3	-1.3%	i	33.3*
O=S(=O)(c1cccc(-c2nnc3n2CCCCC3)c1)N1CCCC1	-26.6%	1.7%	1.3	3.9%	i	33.7*
Cc1cc(C)cc(C(=O)NC2CC(C)(C)NC(C)(C)C2)c1	-3.1%	-1.0%	0.5	-23.2%	i	-1.3
O=C(Nc1ccc(Br)c(C(F)(F)F)c1)c1ccc(C(F)(F)F)cc1	-22.3%	-1.2%	1.8	?	-9.0%	-6.6

From PubChem
